PubChem BioAssay (NCI)
About 79,000 compounds went through this panel and 15% of them were active in at least one assay; those are over-represented in the sample as a whole. Values without a mark were called inactive. Calls of active or inactive are those of the source. Cut-off read from the data, not from the text of the source: active = growth inhibition above about 70%; inactive = the rest.

Legend:
[1] = NCI Yeast Anticancer Drug Screen. Data for the rad50 strain (AID 155);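 note: 0% = growth of vehicle-only cultures of the same strain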; settings: S. cerevisiae rad50 strain growth inhibition; at 50.0 µM; stronger effect = higher value
In short: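 Relative growth inhibition (compound vs vehicle) was measured in yeast with a defined repair-gene alteration.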

[2] = NCI Yeast Anticancer Drug Screen. Data for the mec2-1 strain (AID 157); settings: S. cerevisiae mec2-1 strain, at 50.0 µM, stronger effect = higher value
In short: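 Readout is yeast growth inhibition, normalised to vehicle-treated controls, in the mec2-1 strain exposed to compound.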

[3] = NCI Yeast Anticancer Drug Screen. Data for the sgs1 mgt1 strain (AID 161);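 note: 0% = growth of cultures given vehicle only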; settings: S. cerevisiae sgs1 mgt1 strain, at 50.0 µM, stronger effect = higher value
In short: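 Compounds are added to genetically altered yeast, and growth is compared with cultures given vehicle alone to give percent inhibition.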

[4] = NCI Yeast Anticancer Drug Screen. Data for the cln2 rad14 strain (AID 165);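 note: 0% = growth equal to vehicle treated cultures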; settings: S. cerevisiae cln2 rad14 strain, at 50.0 µM, stronger effect = higher value
In short: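 Relative to vehicle controls, growth inhibition of compound-treated cln2 rad14 yeast was recorded.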

[5] = NCI Yeast Anticancer Drug Screen. Data for the bub3 strain (AID 167); settings: S. cerevisiae bub3 mutant strain, at 50.0 µM, stronger effect = higher value
In short: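 Screening used yeast with an engineered genetic alteration affecting cell cycle control. Compound-exposed cultures were compared with vehicle cultures, and reduced growth was taken as inhibition.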

[6] = NCI Yeast Anticancer Drug Screen. Data for the mlh1 rad18 strain (AID 175); settings: S. cerevisiae mlh1 rad18 strain growth inhibition; at 50.0 µM; stronger effect = higher value
In short: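 Test agents were incubated with a yeast strain of defined genotype (DNA damage repair defect). Inhibition of growth was derived by comparison with vehicle-exposed cultures.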

SMILES | growth inhibition [1] | growth inhibition [2] | growth inhibition [3] | growth inhibition [4] | growth inhibition [5] | growth inhibition [6]
COc1ccccc1NC(=O)C(CC(C(=O)Nc1ccccc1OC)/C(C)=N/NC(=O)c1ccccc1O)/C(C)=N/NC(=O)c1ccccc1O (stereo unspecified) | -27.8% | -14.2% | -28.2% | 21.9% | -3.55% | -9.1%
CC1=NNC(=O)C1 | 4.65% | -0.4% | -8.1% | -14.8% | -3.2% | 2.9%
Cc1cc([N+](=O)[O-])ccc1Sc1c2ccccc2nc2ccccc12 | -63.5% | -16.2% | -13.8% | 11.3% | -17.5% | -18.9%
Cc1ccc2ccc(-c3cc4ccccc4s3)nc2c1 | -12.2% | -9.75% | -1.5% | -81.8% | -9.5% | -6.1%
CCOC(=O)c1ccc(-c2ccccc2)cc1 | -44.2% | -28.9% | -14.7% | -7.25% | -12.2% | -15.3%
CC(C)CCN(C(=O)CCl)c1ccccc1 | 59% | 32.6% | 52.4% | 15.1% | 33.5% | 63.8%
CC(=O)/C=C/CCC(=O)/C=C/C(=O)OC(CCC(=O)/C=C/C(=O)O)CC(C)=O (stereo unspecified) | -5.25% | -30.4% | -18.4% | 19.1% | -24.1% | -5.95%
N#CNC(=Nc1ccccc1)[N](C#N)[Sn]([c]1ccccc1)([c]1ccccc1)[c]1ccccc1 | 98.7% (active) | 98.3% (active) | 99.2% (active) | 98.7% (active) | 96.5% (active) | 98.6% (active)
CC(C)(C)/C=C/N=NNc1ccccc1C(=O)NC(C)(C)C | 9.5% | 0.2% | 1.8% | -54.5% | -2% | 12.1%
C=C(C)C(=O)Nc1ccc(NS(=O)(=O)c2ccc(C(C)CC)cc2)c(O)c1 (stereo unspecified) | 9.3% | -8.7% | 18.1% | 35.5% | 14.9% | 1.2%
Brc1ccccc1C=NC12CC3CC(CC(C3)C1)C2 | -2.55% | -7.5% | 2.25% | -55.1% | -3.45% | -5%
CC(C)NC(=O)OCc1nnn2c1CCC2 | -6.9% | 0.05% | -12.5% | -22.7% | -0.05% | -4.05%
Cn1ccc(=O)c2ccccc21 | 3.1% | -1% | -8.55% | 3.45% | 6.1% | 1.9%
COc1ccc2c(=O)c([Se]c3coc4cc(OC)ccc4c3=O)coc2c1 | 7.2% | -17.1% | 3.15% | -52.5% | -23.1% | 3.25%
Nc1nc(N)c(CCCCc2ccc([N+](=O)[O-])cc2)c(N)n1 | -1.05% | 21.1% | 24.1% | -9.95% | -1.4% | -21.3%
OCc1c(-c2ccccc2)oc(-c2ccccc2)c1CN1CCOCC1 | 11.9% | -0.95% | 6.55% | -11.9% | 12% | 9.2%
Cn1c(=O)c2c(nc3sc4c(n32)C(=O)c2c(O)ccc(O)c2C4=O)n(C)c1=O | 21.6% | 30.2% | 51.5% | 55.2% | 41% | -7.2%
COC(=O)CCCC(=O)NC1=C(NCc2ccccc2)C(=O)c2ccccc2C1=O | 10.1% | 12.3% | 33.6% | 13.8% | 32.1% | -0.35%
CCCCOC(=O)c1ccc(NC(=O)Nc2c(C)cccc2C)cc1 | -0.65% | -4.4% | 27.3% | -6.2% | 30.9% | 25%
Cc1ccccc1C1OC2=C(Nc3ccc([N+](=O)[O-])cc3N2)C1=O (stereo unspecified) | 37.5% | 21.4% | 38% | 20.2% | 27.2% | 45.6%
COC(=O)C(C(=O)C(=O)Nc1ccccc1C(C)=O)c1nc2ccc(Cl)cc2[nH]c1=O (stereo unspecified) | -31.9% | -16.2% | -12.3% | -4.45% | -19.3% | -14.4%

SMILES | growth inhibition [1] | growth inhibition [2] | growth inhibition [3] | growth inhibition [4] | growth inhibition [5] | growth inhibition [6]
Cc1ccc(-c2c(C#N)c(-c3ccc([N+](=O)[O-])cc3)c(C#N)c(=O)n2NS(=O)(=O)c2ccccc2)cc1 | 23.1% | 16.8% | 24.5% | 27.4% | 14.6% | 0.8%
CCCCCCCC(CCCCCCC)(C(=O)OCC)C(=O)OCC | 7.1% | -1.65% | 9.1% | -37.5% | 0.25% | 0.9%
CCC1([N+](=O)[O-])CC2C=CC1C2 (stereo unspecified) | 2.2% | -14.3% | -26% | -4.15% | -21.7% | -13.2%
COc1ccc(C(NC(N)=O)c2cc3c(cc2OC(C)=O)OCO3)c(OC)c1 (stereo unspecified) | 10.8% | 4.65% | -2.45% | 22.4% | -3.25% | 16.3%
O=C(N/N=C\c1cccnc1)Nc1ccc(N=Nc2ccccc2)cc1 | 12% | 12.5% | -1.9% | -9.2% | 11.9% | 23.1%
COc1cc(C2C(Cl)C(=O)N2NC(=O)c2ccc(NC(C)=O)cc2)cc(Br)c1O (stereo unspecified) | -0.25% | -14.8% | -9.6% | -24.9% | -7.9% | -30.9%
CN(C)c1ccccc1C1CCCCCC1O (stereo unspecified) | 15.8% | 6.1% | 17.9% | 20.1% | -22.3% | 8.95%
Nc1nc2c(c(-c3ccc(Cl)cc3)n1)CN(c1ccc(Br)cc1)C2=O | 40.5% | 0.8% | -4.85% | 12.7% | -3.1% | 11.9%
O=S(O)CCCSSSCCCS(=O)O | 26.1% | 20.9% | 45.5% | 37% | 20% | 38.6%
O=C(O)CSC1=NNC2(C(=O)N1)c1ccccc1-c1ccccc12 | 1.8% | -2% | 18.4% | -2.1% | -3.85% | 24.1%
Nc1ccc(C(=O)N/N=C/c2ccc(Cl)cc2Cl)cc1 | 27% | -4.05% | 11.9% | 8% | 13.1% | -5.75%
CCC(C)C(CO)N=Cc1ccccc1O.O.[Cu] (stereo unspecified) | 65.3% | 82.3% (active) | 74% (active) | 62% | 80.2% (active) | 83.3% (active)
O=C1c2cccnc2C(=O)C2CC3=C(CCCC3)CC12 (stereo unspecified) | 97.9% (active) | 97.4% (active) | 96.9% (active) | 88.2% (active) | 97.4% (active) | 98.5% (active)
C[C@H]1CCCCC[C@@H]2CC(=O)CC2C(=O)CCC(=O)O1 (stereo partly specified) | 17.6% | -4.25% | -10.6% | 8.05% | -8.85% | 12.7%
O=NN(Cc1ccccc1)c1ccc(OCc2ccccc2)c(NC(=O)CCC2OCCO2)c1 | 6.95% | 4.25% | 30.4% | 7.05% | 39.9% | 9.5%
CC(C)(c1ccccc1)[Si](c1ccccc1)(c1ccccc1)c1ccccc1 | 30.1% | -7.05% | 9.95% | 3.2% | -6.85% | 0.65%
O=C(O)c1ccc(-c2c3ccc(=O)cc-3oc3cc(O)ccc23)cc1 | 18% | -30.1% | 6.05% | 22.1% | 23.9% | 20.4%
COc1ccc(/C=N/N2CCN(/N=C/c3ccc(OC)c(OC)c3)CC2)cc1OC | 22.9% | 0.65% | 3.25% | 19.1% | -1.75% | 1.15%
Cc1cccc(NS(=O)(=O)c2ccc3c(c2)OCCOCCOCCOCCO3)c1 | 1.65% | -11.1% | 7.05% | -28% | -11.4% | -9.45%
CC(C)=C1CC(C)(C)N=C1CCN1CCOCC1 | -12.3% | -20.6% | -12.5% | -6% | -11.3% | -24.6%
